Screen size: about 9,900 compounds; about 90 (0.9%) were called active. Not shown: some 2% with an inconclusive outcome.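 The calls were made as follows: active = mean normalized replicate activity at least 50 and at least half of replicates each reaching 50; inconclusive = only one of the two criteria met; inactive = neither criterion met.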 Only a selection was taken, and actives are over-represented in it overall.

The nature of this experiment: YAP1 pathway inhibitors via CTGF transcript, primary screen, DLD1 colon cancer cells, RT-qPCR, single point (AID 743449).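 Also: 0% = neutral control wells and 100% = dasatinib control wells; higher means stronger suppression of CTGF expression like dasatinib.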 To be noted: DLD1 CTGF mRNA qPCR, 24 h; at 12.5 µM; hits give high values. For orientation: In qPCR the cycle at which signal appears reflects the starting amount.
What is called inhibition is the drop in the measured response relative to a control, in per cent. For `O=C(C[C@H]1CC[C@@H](NC(=O)c2cccnc2)[C@@H](CO)O1)NCc1ccc(Cl)c(Cl)c1`, the inhibition is 26.4% (inactive).

Turning to `CCNC(=O)[C@@H]1[C@@H](CO)[C@@H]2Cn3c(cccc3=O)[C@H]1N2C(=O)Nc1cc(F)ccc1F`, the inhibition was -43% (inactive).

For `C[C@@H]1CN([C@H](C)CO)C(=O)CCCn2nncc2CO[C@H]1CN(C)Cc1cccc(C(F)(F)F)c1`, the inhibition is 20.5% (inactive).

`CCNC(=O)c1cc2c(c(-c3cccc(-c4ccccc4F)c3)n1)[C@H](CCO)N(C(=O)CC1CC1)C2`: the inhibition is -97.9% (inactive).

`COc1cccc(CNC(=O)[C@H]2[C@H](CO)[C@H]3Cn4c(ccc(-c5cncnc5)c4=O)[C@H]3N2C)c1`: the inhibition is 1.36% (inactive).

For the molecule `C[C@H](CO)N1C[C@H](C)[C@H](CN(C)C(=O)Nc2ccc3c(c2)OCO3)Oc2c(NC(=O)c3nc4ccccc4s3)cccc2C1=O`, the inhibition was 14.1% (inactive).

In the case of `COCC(=O)N1CC(=O)N2[C@H](CO)[C@H](c3ccc(C#CC4CC4)cc3)[C@@H]2C1`, the inhibition was -14.5% (inactive).

Take `CO[C@H](CN(C)S(=O)(=O)c1ccc(C)cc1)[C@H](C)CN([C@@H](C)CO)S(=O)(=O)c1cccc(Cl)c1`: the inhibition was 1.44% (inactive).

As for `O=C(NC[C@H]1N[C@H](CO)[C@@H]1c1ccc(-c2cncnc2)cc1)C1CCCCC1`, the inhibition was -7.65% (inactive).

In the case of `COCC(=O)N1[C@H](CO)[C@H](c2ccc(C#Cc3ccccc3F)cc2)[C@@H]1C#N`, the inhibition is 5.53% (inactive).

For `CN1c2ccc(Br)cc2[C@@H]2[C@@H](CCN2S(=O)(=O)c2ccccc2F)[C@@H]1CO`, the inhibition is 9.29% (inactive).

With `O=C(Nc1ccc(C(F)(F)F)cc1)Nc1ccc2c(c1)[C@H]1C[C@H](CC(=O)N3CCc4ccccc4C3)O[C@@H](CO)[C@H]1O2`, the inhibition was 57.2% (active).

Take `C[C@@H]1CN([C@H](C)CO)C(=O)c2ccccc2-c2ccccc2CO[C@H]1CN(C)C(=O)[C@@H]1CCCN1C`: the inhibition is 3.47% (inactive).

On to `O=C(C[C@H]1CC[C@H]2NC[C@H](O)COC[C@@H]2O1)N1CCc2ccccc2C1`, for which the inhibition is 1.25% (inactive).

Regarding `COc1ccccc1S(=O)(=O)N1CC[C@@H]2[C@@H](CO)N(C)c3ccc(-c4cccc(C#N)c4)cc3[C@@H]21`, the inhibition is 32% (inactive).

With `C[C@H]1CN([C@@H](C)CO)C(=O)c2cccc(NC(=O)c3ccc(-c4nccs4)cc3)c2O[C@H]1CN(C)C(=O)Nc1ccc(C(F)(F)F)cc1`, the inhibition was 11.6% (inactive).

For `COc1ccc2c3c([nH]c2c1)[C@H](CO)NCC31CCN(C(=O)Cc2cccnc2)CC1`, the inhibition is 51% (active).

Take `O=C(C[C@H]1CC[C@H]2[C@@H](COC[C@@H](O)CN2C(=O)c2cccnc2)O1)NCC1CC1`: the inhibition was 6.53% (inactive).

With `C[C@@H]1CN([C@H](C)CO)C(=O)Cc2cc(N(C)C)ccc2O[C@H]1CN(C)Cc1ccc(-c2ccccc2)cc1`, the inhibition is -24.6% (inactive).

Regarding `COc1cccc(NC(=O)N2C[C@H](O)COC[C@H]3O[C@H](CC(=O)N(C)C)CC[C@@H]32)c1`, the inhibition is -3.69% (inactive).

Regarding `CC(C)NC(=O)N[C@H]1CC[C@H](CC(=O)NCCCN(C)C)O[C@@H]1CO`, the inhibition is 12% (inactive).

Regarding `CCc1nc(N2[C@H](CO)[C@@H](c3ccccc3-c3ccc(F)cc3)[C@@H]2C#N)sc1C`, the inhibition is 55.4% (active).

With `C/C=C/c1ccc([C@H]2[C@@H](CO)N(C(=O)Nc3ccccc3F)[C@H]2C#N)cc1`, the inhibition is 23.1% (inactive).

Turning to `C[C@@H]1CN([C@@H](C)CO)C(=O)c2c(c3ccccc3n2C)-c2ccccc2CO[C@H]1CN(C)S(=O)(=O)c1ccc([N+](=O)[O-])cc1`, the inhibition was 7.85% (inactive).

On to `COCC(=O)N1CC[C@@H]2[C@@H](CO)Nc3ccc(C#Cc4ccc(F)cc4)cc3[C@@H]21`, for which the inhibition is 12.9% (inactive).

Regarding `C[C@@H]1CN([C@H](C)CO)C(=O)c2ccccc2-c2ccccc2CO[C@@H]1CN(C)Cc1ccc(Oc2ccccc2)cc1`, the inhibition is 83.9% (active).

Consider `C[C@H]1CN([C@@H](C)CO)C(=O)c2ccccc2-c2ccccc2CO[C@H]1CN(C)Cc1ccc(Oc2ccccc2)cc1`, for which the inhibition was 47.8% (inactive).

As to `C[C@H](O)C#Cc1ccc([C@H]2[C@@H](CO)N3CCCCN(C(=O)c4ccc5c(c4)OCO5)C[C@@H]23)cc1`, the inhibition is 53.3% (active).

Regarding `C[C@@H]1CN([C@H](C)CO)C(=O)c2ccccc2-c2ccccc2CO[C@@H]1CN(C)Cc1ccc2c(c1)OCCN2C`, the inhibition was 68.3% (active).

For `CCNC(=O)C[C@H]1CC[C@@H]2[C@H](COC[C@H](O)CN2C(=O)C2CCCC2)O1`, the inhibition was -1.66% (inactive).

`Cc1noc(C)c1NC(=O)N(C)C[C@@H]1Oc2cc(C#CCN(C)C)ccc2S(=O)(=O)N([C@H](C)CO)C[C@H]1C`: the inhibition was -1.27% (inactive).

In the case of `C[C@H](CO)N1C[C@H](C)[C@H](CN(C)Cc2cccnc2)Oc2ncc(-c3ccc(C#N)cc3)cc2C1=O`, the inhibition was 10.9% (inactive).

`C[C@H](CO)N1C[C@H](C)[C@@H](CN(C)S(=O)(=O)c2cn(C)cn2)OCc2ccccc2-c2ccccc2C1=O`: the inhibition is 13.5% (inactive).

Turning to `COc1ccccc1NC(=O)N1CCCCN2[C@@H](CO)[C@H](c3ccc(-c4cccc(C#N)c4)cc3)[C@@H]2C1`, the inhibition was 75% (active).

`Cc1ccc(S(=O)(=O)N2CC[C@@H]3[C@H](CO)Nc4ccc(-c5cccc(C(=O)N(C)C)c5)cc4[C@@H]32)cc1`: the inhibition was -15% (inactive).

In the case of `O=S(=O)(c1ccccc1)N1CCCCN2[C@@H](CO)[C@H](c3ccc(C#CC4CCCC4)cc3)[C@@H]2C1`, the inhibition is 1.07% (inactive).

Turning to `C[C@H]1CN([C@@H](C)CO)C(=O)c2cc(NC(=O)C3CC3)ccc2O[C@@H]1CN(C)S(=O)(=O)c1ccccc1`, the inhibition is -17.4% (inactive).

With `CO[C@H](CN(C)S(=O)(=O)c1ccc(C)cc1)[C@H](C)CN([C@H](C)CO)S(=O)(=O)c1cccc(Cl)c1`, the inhibition was 16.6% (inactive).

For `Cn1cnc(S(=O)(=O)N[C@@H]2CC[C@H](CC(=O)NCC3CCCCC3)O[C@H]2CO)c1`, the inhibition was -20.2% (inactive).

Turning to `COCC(=O)N1[C@H](CO)[C@@H](c2ccccc2)C12CN(C(=O)c1ccccc1)C2`, the inhibition was -0.941% (inactive).

Consider `COc1ccc(S(=O)(=O)Nc2ccc3c(c2)C(=O)N([C@H](C)CO)C[C@H](C)[C@@H](CN(C)S(=O)(=O)c2ccc(Cl)cc2)OCCCC[C@H](C)O3)cc1`, for which the inhibition was -8.83% (inactive).

Consider `O=C(CC1CC1)N1CC(=O)N2[C@H](CO)[C@@H](c3ccc(/C=C/c4ccccc4)cc3)[C@@H]2C1`, for which the inhibition is 24.1% (inactive).

On to `CNC[C@H]1Oc2c(NC(=O)Nc3cccc4ccccc34)cccc2C(=O)N([C@@H](C)CO)C[C@H]1C`, for which the inhibition is -2.92% (inactive).

With `CC(C)[C@@H]1CC=CC[C@@H](C)Oc2ccccc2C(=O)N(C)[C@H](Cc2ccccc2)C(=O)N1` (mixture of isomers), the inhibition is 38.9% (inactive).

With `CCc1nc(N2[C@@H](C#N)[C@@H](c3ccccc3-c3ccc(F)cc3)[C@@H]2CO)sc1C`, the inhibition was 10.1% (inactive).

Regarding `O=C([C@H]1[C@H](CO)[C@H]2Cn3c(ccc(-c4ccc(F)cc4)c3=O)[C@H]2N1Cc1cocn1)N1CCCCC1`, the inhibition was 53.6% (active).

As to `COc1ccc(C(=O)N2C[C@@H]3[C@H](c4ccccc42)[C@H](CO)N3C(=O)NC(C)C)cc1`, the inhibition is -12.1% (inactive).

With `C[C@@H](NC(=O)C[C@@H]1C[C@H]2c3cc(NS(=O)(=O)c4ccc(F)cc4)ccc3O[C@H]2[C@@H](CO)O1)c1ccccc1`, the inhibition is -0.447% (inactive).

`N#C[C@H]1[C@@H](c2ccccc2)[C@H](CO)N1C(=O)c1cc(Cl)cc(Cl)c1`: the inhibition is 26.8% (inactive).

Regarding `OC[C@@H]1[C@H](c2ccc(C#Cc3ccccc3F)cc2)[C@@H]2CN(CC3CCOCC3)CCCCN12`, the inhibition was -33.6% (inactive).

For the molecule `COCC(=O)N1CC(=O)N2[C@H](CO)[C@@H](c3ccc(C#CC4CC4)cc3)[C@H]2C1`, the inhibition was 62.3% (active).

Turning to `CCC(=O)N1C[C@@H](C)[C@@H](OC)CN(C)C(=O)c2cc(NC(=O)Nc3ccc(Cl)cc3)ccc2OC[C@@H]1C`, the inhibition was 15% (inactive).

Consider `COCC(=O)NC[C@@H]1[C@@H](c2ccccc2)[C@H](CO)N1C(=O)c1ccccc1`, for which the inhibition is 19.2% (inactive).

Regarding `C[C@@H]1CC=CC[C@@H](c2cccc(Cl)c2)NC(=O)[C@@H](Cc2ccccc2)N(C)C(=O)c2ccccc2O1` (mixture of isomers), the inhibition was 67.5% (active).

As to `CC(C)(C)[S@](=O)N1Cc2cc(C(=O)NCCN3CCCC3)nc(-c3cccc(-c4ccc(C#N)cc4)c3)c2[C@@H]1CCO`, the inhibition was 29.4% (inactive).

On to `CNC[C@H]1Oc2c(NC(=O)Nc3cccc4ccccc34)cccc2C(=O)N([C@H](C)CO)C[C@@H]1C`, for which the inhibition is 50.9% (active).

Take `O=C(CC1CC1)N1CC(=O)N2[C@H](CO)[C@@H](c3ccc(C#Cc4cccc(F)c4)cc3)[C@H]2C1`: the inhibition is 50.5% (active).

Regarding `COc1ccccc1C#Cc1ccc([C@@H]2[C@@H](CO)N3CCCCN(C(=O)C4CCC4)C[C@H]23)cc1`, the inhibition was 4.8% (inactive).

As to `CS(=O)(=O)N1[C@@H](C#N)[C@H](c2ccc(C#Cc3cccc(F)c3)cc2)[C@@H]1CO`, the inhibition is -161% (inactive).

As to `CN1C(=O)c2cc(NS(=O)(=O)c3ccccc3F)ccc2OC[C@H]2O[C@H](CC(=O)NC3Cc4ccccc4C3)CC[C@H]21`, the inhibition was -1.53% (inactive).

On to `C[C@@H]1CN([C@H](C)CO)C(=O)CCCn2nncc2CO[C@H]1CN(C)C(=O)c1cc(-c2ccccc2)on1`, for which the inhibition is -10.9% (inactive).

Values taken from PubChem BioAssay AID743449 (Broad Institute, 2014).
